“And” between values parts separate entries of the source, which are not always exact repeats. Identical values can stand only once. Hit rate of the full screen: of about 5,500 compounds, about 2,000 (36%) were called active. Not shown: some 18% with an inconclusive outcome. Cut-off read from the data, not from the text of the source: active = normalized growth mostly below about 0.91 (no sharp cut-off); inconclusive = no clear call, values can overlap the other calls; inactive = mostly above about 0.92. Some of the results follow.
Test: chemical genetic growth profiling, strain panel (AID 1159580);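 note: tested at 20 µM; growth read once vehicle control cultures reached saturation at 30 °C; 1 = growth at the plate median or of vehicle wells; lower values mean less growth of the strain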
Conditions: S. cerevisiae deletion strains, growth OD

Measured: normalized growth

CC(=O)NS(=O)(=O)c1ccc(N)cc1
inactive: locus YAL021C, strain ccr4, stronger effect = lower value 1 | locus YAL026C, strain drs2, stronger effect = lower value 1.01 | locus YAL030W, strain snc1, stronger effect = lower value 1.01 | locus YBL061C, strain skt5, stronger effect = lower value 0.999 | locus YBR009C, strain hhf1, stronger effect = lower value 1.01 | locus YBR021W, strain FUR4, stronger effect = lower value 0.987 | locus YBR023C, strain chs3, stronger effect = lower value 1.01 | locus YBR171W, strain sec66, stronger effect = lower value 1.02 | locus YBR229C, strain ROT2, stronger effect = lower value 0.986 | locus YBR231C, strain swc5, stronger effect = lower value 1.03 | locus YBR279W, strain paf1, stronger effect = lower value 1.01 | locus YCL011C, strain gbp2, stronger effect = lower value 1.02 | locus YCL016C, strain dcc1, stronger effect = lower value 1.01 | locus YCL029C, strain bik1, stronger effect = lower value 0.973 | locus YCL061C, strain MRC1, stronger effect = lower value 1.02 | locus YCL069W, strain vba3, stronger effect = lower value 1 | locus YCR088W, strain abp1, stronger effect = lower value 1.01 | locus YDL005C, strain med2, stronger effect = lower value 1.01 | locus YDL035C, strain GPR1, stronger effect = lower value 1 | locus YDL040C, strain nat1, stronger effect = lower value 0.995 | locus YDL074C, strain BRE1, stronger effect = lower value 1.02 | locus YDL101C, strain DUN1, stronger effect = lower value 0.987 | locus YDL134C, strain PPH21, stronger effect = lower value 0.99 | locus YDL185W, strain tfp1, stronger effect = lower value 0.98 | locus YDL192W, strain arf1, stronger effect = lower value 0.971 | locus YDR001C, strain nth1, stronger effect = lower value 1.01 | locus YDR069C, strain doa4, stronger effect = lower value 1.03 | locus YDR101C, strain arx1, stronger effect = lower value 0.971 | locus YDR137W, strain rgp1, stronger effect = lower value 0.997 | locus YDR150W, strain NUM1, stronger effect = lower value 0.994 | locus YDR159W, strain sac3, stronger effect = lower value 1.03 | locus YDR162C, strain NBP2, stronger effect = lower value 0.999 | locus YDR195W, strain ref2 0.998 | locus YDR297W, strain sur2, stronger effect = lower value 1 | locus YDR318W, strain mcm21, stronger effect = lower value 0.987 | locus YDR334W, strain swr1, stronger effect = lower value 0.999 | locus YDR335W, strain msn5, stronger effect = lower value 0.993 | locus YDR388W, stronger effect = lower value 0.977 | locus YDR392W, strain spt3, stronger effect = lower value 1.01 | locus YDR502C, strain sam2, stronger effect = lower value 0.99 | locus YEL003W, strain gim4, stronger effect = lower value 1.01 | locus YEL037C, strain rad23, stronger effect = lower value 1.01 | locus YEL061C, strain CIN8 (second series), stronger effect = lower value 1.02 | locus YEL061C, strain CIN8, stronger effect = lower value 0.993 | locus YER015W, strain faa2, stronger effect = lower value 1.01 | locus YER016W, strain bim1, stronger effect = lower value 1.02 | locus YER110C, stronger effect = lower value 0.975 | locus YER111C, strain swi4, stronger effect = lower value 1 | locus YER155C, strain BEM2 (second series), stronger effect = lower value 1.05 | locus YER155C, strain BEM2, stronger effect = lower value 0.986 | locus YER167W, strain BCK2, stronger effect = lower value 0.989 | locus YFR010W, strain ubp6, stronger effect = lower value 1.02 | locus YGL078C, strain dbp3, stronger effect = lower value 0.974 | locus YGL086W, strain mad1, stronger effect = lower value 1 | locus YGL167C, strain pmr1, stronger effect = lower value 0.999 | locus YGL173C, strain kem1, stronger effect = lower value 1.01 | locus YGL227W, strain vid30, stronger effect = lower value 1.01 | locus YGL240W, strain doc1, stronger effect = lower value 0.999 | locus YGL248W, strain PDE1, stronger effect = lower value 0.994 | locus YGL253W, strain hxk2, stronger effect = lower value 1.02 | locus YGR078C, strain PAC10, stronger effect = lower value 0.998 | locus YGR135W, strain pre9, stronger effect = lower value 0.976 | locus YGR252W, strain gcn5, stronger effect = lower value 1.05 | locus YHR013C, strain ard1, stronger effect = lower value 1.01 | locus YHR027C, strain rpn1, stronger effect = lower value 1.02 | locus YHR030C, strain SLT2, stronger effect = lower value 0.992 and 0.987 | locus YHR079C, strain IRE1 (second series), stronger effect = lower value 0.978 | locus YHR079C, strain IRE1, stronger effect = lower value 0.982 | locus YHR094C, strain hxt1, stronger effect = lower value 0.993 | locus YHR129C, strain ARP1, stronger effect = lower value 0.997 | locus YHR142W, strain chs7, stronger effect = lower value 1.01 | locus YHR200W, strain rpn10, stronger effect = lower value 0.984 | locus YIL066C, strain RNR3, stronger effect = lower value 0.993 | locus YIL073C, strain SPO22, stronger effect = lower value 0.934 | locus YIL125W, strain kgd1, stronger effect = lower value 0.986 | locus YIR030C, strain dcg1, stronger effect = lower value 0.981 | locus YJL092W, strain hpr5, stronger effect = lower value 1.02 | locus YJL095W, strain BCK1 (second series), stronger effect = lower value 1.01 | locus YJL095W, strain BCK1, stronger effect = lower value 1 and 0.978 | locus YJL115W, strain asf1, stronger effect = lower value 1.04 | locus YJL129C, strain trk1, stronger effect = lower value 1.01 | locus YJL134W, strain LCB3, stronger effect = lower value 0.992 | locus YJL154C, strain vps35, stronger effect = lower value 1.01 | locus YJL164C, strain tpk1, stronger effect = lower value 1 | locus YJL166W, strain qcr8, stronger effect = lower value 1 | locus YJL168C, strain set2, stronger effect = lower value 0.986 | locus YJL187C, strain SWE1 (second series), stronger effect = lower value 0.983 | locus YJL187C, strain SWE1, stronger effect = lower value 1.01 | locus YJR043C, strain POL32, stronger effect = lower value 0.997

— PubChem BioAssay AID1159580 (chemical genetic matrix, 2015)
